# RMI-FANCM inh: disruptors of RMI1/RMI2 association with MM2 peptide – biochemical, fluorescence polarization, human, primary screen; 0.58% of 70,000 active; AID 1159607, 2016; FP signal (polarization) at 33 µM; RMI core complex (RMI1/RMI2) binding to FANCM MM2 peptide, human; RMI core complex with F-MM2 peptide; stronger effect = lower value; in the data active = FP signal below about 40
# * = called active by the depositor. Shown is part of a subset that was picked to be rich in hits.
SMILES,RMI-FANCM inh
O=c1[nH]c2c(s1)C1c3ccccc3OCC1CS2 (stereo not drawn),-9
COc1ccc(Cn2c(=O)c3ncccc3n(CC(=O)N3CCCc4ccccc43)c2=O)cc1,56
NC(=O)C1CCN(C(=O)c2ccc3c(=O)n(-c4ccc(F)cc4)c(SCc4cccc(F)c4)nc3c2)CC1,56
O=C(O)c1c(Br)cnc2nc[nH]c12,54
CCOC(=O)c1c(N=c2oc3c(OC)cccc3cc2C(=O)Nc2ccc(C)cc2)sc2c1CCCC2,58
O=C(O)c1cccc(Cl)c1C(=O)O,58
Cc1cc(C(=O)Nc2nc3c(F)cccc3s2)no1,58
COC(=O)Cn1c(=NC(=O)c2ccn(C)n2)sc2cc(C)ccc21,71
CNC(=O)Cc1csc(Nc2ccc(OC(F)(F)F)cc2)n1,61
CC1(C)CC(=O)c2c(nc(SCC(=O)Nc3nsc(-c4ccc(Cl)cc4)n3)c(C#N)c2-c2ccccc2)C1,134
Cc1nc(-n2nc(-c3ccco3)cc2NC(=O)COc2ccc(Cl)cc2)[nH]c(=O)c1C,57
Cc1[nH]ccc(=O)c1OCc1ccc(Cl)cc1Cl,51
O=c1c2scc(-c3ccccc3)c2ncn1Cc1cccc(Cl)c1,63
O=[N+]([O-])c1ccc(-c2nn(-c3ccccc3)cc2/C=N/n2c(-c3cccs3)n[nH]c2=S)cc1,12*
O=Cc1cnc2ccccc2n1,59
COc1ccc(/C(C)=N\OC(=O)c2sc3ccccc3c2Cl)cc1CN1CCOCC1,56
COc1ccc(-c2cc(C(F)(F)F)n3nc(-c4cccs4)cc3n2)cc1OC,9*
CCOC(=O)c1ccc(-n2c(N)c(C(=O)N3CCOCC3)sc2=S)cc1,62
CCOC(=O)c1cc2cc(Cl)ccc2o1,53
Cc1cc2cc(CCNC(=S)Nc3ccc(Cl)c(Cl)c3)c(=O)[nH]c2cc1C,70
CN1CCCN(C(c2ccccc2)c2ccc(Cl)cc2)CC1 (stereo not drawn),-4*
COc1ccc(CC(=O)NCC(c2cccc3ccccc23)N(C)C)cc1 (stereo not drawn),51
CC(=O)N1CCc2ccc(NS(=O)(=O)Cc3ccccc3Cl)cc21,67
O=C(Cc1ccc(F)cc1)NCCS(=O)(=O)N1CCN(c2ccccn2)CC1,60
O=C(NNC(=O)c1c(F)cccc1F)c1c(F)cccc1F,58
SMILES,RMI-FANCM inh
Cc1cccc(NC(=O)CCCn2nc(-c3ccco3)ccc2=O)c1C,61
N#Cc1c(-c2ccc3c(c2)OCO3)cc(-c2ccccc2O)[nH]c1=O,76
CCOC(=O)c1cnc2cc(C(F)(F)F)ccc2c1Nc1ccc(S(=O)(=O)N(C)C)cc1,65
COc1ccccc1C(=O)N1CCN(c2ccc(-c3ccc(C)c(C)c3)nn2)CC1,71
Fc1cccc(Cl)c1CSc1ccc(-c2ccncc2)nn1,63
CN(C)C(=O)Nc1ccc(O)cc1,58
CC(C)(C)C(=O)Nc1sc2c(c1C#N)CCCC2,58
Cc1cc(=O)n2c(-c3cccc(NC(=O)c4ccc(Cl)cc4Cl)c3)csc2n1,65
Cc1cc(O)c2c(c1)C(=O)c1cccc(O)c1C2=O,50
COCCCN1C(=O)/C(=C/N2CCN(c3ccccc3)CC2)SC1=S,98
O=[N+]([O-])c1ccc(Sc2ccc(Cl)cc2Cl)c2nonc12,33*
COc1ccc2c(C)cc(SCC(=O)c3ccc(OC)c(OC)c3)nc2c1,125
Cc1ccc(-c2csc(NC(=O)c3nc4ccccc4s3)n2)o1,111
CCOC(=O)c1c(C)oc2c1c1c(c3ccccc32)OCN(C2CCCCC2)C1,31*
Cc1cc(NC(=O)CCCSc2ccc(NC(=O)C3CC3)nn2)on1,63
O=C(NCCCn1nc(-c2ccc(F)cc2)ccc1=O)c1c(F)cccc1F,67
COc1cc(C(=O)Nc2ccccc2N2CCCCC2)cc(OC)c1OC,58
COc1nc(C)c(-c2csc(C)n2)cc1C#N,62
Oc1c(Br)cc(Br)cc1C=Nc1ccccc1F,-4*
CCC(C(=O)NCCc1cn2ccccc2n1)c1ccccc1 (stereo not drawn),55
COc1cc(C(=O)Nc2cccc(-c3ccc(N4CCOCC4)nn3)c2)cc(OC)c1OC,55
COc1cccc2cc(C(=O)Nc3nnc(-c4ccc(SC)cc4)o3)oc12,32*
Nc1nc2[nH]c(=O)cnc2c(=O)[nH]1,50
Nc1ncnc(Cl)c1N,17*
Cc1onc(-c2ccccc2Cl)c1C(=O)Nc1ccc2c(c1)COCO2,1*
Cc1ccc(C(=O)C#Cc2ccccc2)cc1,45

# Bioassay records (PubChem)
